Out of some 13,000 compounds screened, about 3,200 (25%) showed an effect of 50% or more. The list shows a part of the results.
Test system: P. falciparum stage V gametocytes
Set-up: BacTiter-Glo ATP luminescence viability of purified stage V gametocytes in 384-well plates, per cent inhibition versus DMSO
Conditions: 48 h, 5 µM; inhibitor

| SMILES | % Inhibition [%] |
| --- | --- |
| CCCN1CCCN(Cc2cccc(NC(=O)c3ccc(-c4ccccc4)cc3)c2)CC1 [TCMDC-141843] | -30.15 |
| Cc1nc(NCc2ccccc2)cc(NCC(O)c2ccc(O)cc2)n1 (stereo not drawn) [TCMDC-135163] | 19.67 |
| CNC(=O)c1cc(S(=O)(=O)Nc2ccc(OC)cc2)cs1 [TCMDC-124815] | 61.29 |
| CS(=O)(=O)CCNCc1nc(-c2ccc3ncnc(Nc4ccc(OCc5ccccc5)c(Cl)c4)c3c2)cs1 [TCMDC-138497] | -10.86 |
| CCCCN(Cc1cc(Cl)c(OCC)c(OC)c1)c1ccc(C(O)(C(F)(F)F)C(F)(F)F)cc1 [TCMDC-135622] | 2.509 |
| Cc1c(Cn2ncc(N3CC(C)NC(C)C3)c(Cl)c2=O)cccc1NC(=O)Nc1ccc(-c2ccccc2)cc1 (stereo not drawn) [TCMDC-141936] | -6.259 |
| COc1ccc(NC(=O)Nc2ccc(-c3cccc(-c4nc5ccccc5[nH]4)c3)cc2)cc1 [TCMDC-133250] | -9.476 |
| CCC(C)CN1CCC(N(C)c2cc(NC(=O)c3ccc(F)cc3)ccn2)CC1 (stereo not drawn) [TCMDC-134951] | 19.56 |
| COc1cccc(OC)c1C(=O)Nc1cccc(-c2nn3ccccc3c2-c2ccnc(Nc3cccc(F)c3)n2)c1 [TCMDC-135847] | -55.46 |
| Cc1ccc(Nc2nc(C)cc(NC3CCCC3)n2)cc1 [TCMDC-133470] | 43.93 |
| CCCCCCC(N)c1ccc(OCCCOc2ccc(C(N)CCCCCC)cc2)cc1 (stereo not drawn) [TCMDC-137621] | 121.4 |
| CCCC(C)NC[C@@H](O)[C@H](Cc1ccccc1)NC(=O)c1cc(NCC)cc(N2CCCCS2(=O)=O)c1 (stereo partly drawn) [TCMDC-135226] | 61.06 |
| ON=C(c1nc2ccccc2[nH]1)c1nc2ccccc2[nH]1 [TCMDC-125758] | 102.3 |
| Cc1noc(C)c1-c1cccc(CNCc2cccc(-c3cccc(-c4nc5cc(C(F)(F)F)ccc5[nH]4)c3)c2)c1.O=C(O)C(F)(F)F [TCMDC-133053] | -28.51 |
| CCC(C(=O)Nc1cc(=O)[nH]c2nc(-c3ccco3)nn12)c1ccccc1 (stereo not drawn) [TCMDC-125323] | -11.89 |
| CCN(CCCN1CCCCC1)c1cc(C)nc(Nc2ccc(C)cc2C(F)(F)F)n1 [TCMDC-132444] | -24.78 |
| CC(C)CNCc1cccc(-c2ccc(CN(C(=O)NC3CCCCC3)C3CCN(Cc4ccccc4)CC3)cc2)c1 [TCMDC-140634] | 102.1 |
| COc1cc2c(cc1OCCN1CCC(N3CCCCC3)CC1)N(C(=O)/C=C/c1ccccc1Cl)CC2 [TCMDC-140770] | 68.26 |
| O=C(NC1CCN(Cc2ccccc2)C1)c1ccc(Nc2ccc(Br)cc2)nc1 (stereo not drawn) [TCMDC-133798] | -17.8 |
| Cc1cc(NCCC(=O)Nc2ccccc2)nc(NCc2ccccc2C)n1 [TCMDC-134901] | 2.536 |
| CCN(CCN(C)C)Cc1ccc(-c2ccc(NS(=O)(=O)c3cccc(Cl)c3)cc2)cc1 [TCMDC-136601] | 2.097 |
| COc1ccc2nc(N(CCCn3ccnc3)C(=O)C=Cc3cccs3)sc2c1 [TCMDC-124926] | -10.06 |
| Cc1cc(NCC(c2ccccc2)c2ccccc2)nc(NCc2ccc(C(F)(F)F)cc2)n1 [TCMDC-138302] | 69.12 |

| SMILES | % Inhibition [%] |
| --- | --- |
| COc1cc(C(C)C)ccc1C1CCN(CCCCNC(=O)c2ccc(NC(=O)c3ccc(Cl)cc3)cc2)CC1 [TCMDC-138403] | 115.5 |
| c1cncc(CCNCc2cccc(-c3csc(-c4nc5ccccc5[nH]4)c3)c2)c1 [TCMDC-132878] | -19.07 |
| CC(C)NCc1cccc(-c2cccc(-c3nc4ccc(F)cc4[nH]3)c2)c1 [TCMDC-132747] | -26.37 |
| COc1ccc(NC(=O)Nc2ccc(-c3cccc(-c4nc5c(C)cccc5[nH]4)c3)cc2)cc1 [TCMDC-133245] | -21.29 |
| COc1cccc2cc(C(=O)N[C@@H](CC(C)C)C(=O)N[C@H](/C=N/N3C(=O)CN(Cc4ccccc4)C3=O)CCc3ccccc3)oc12 [TCMDC-136198] | -10.77 |
| CCCNCc1ccc(-c2ccc(CN(CCOC)C(=O)c3ccccc3)cc2)nc1 [TCMDC-141540] | 44.11 |
| Cc1cc(=O)c(-c2ccc(Oc3ccc(C(F)(F)F)cc3)cc2)c(C)n1O [TCMDC-138136] | 12.43 |
| OCCCCCCNc1nc(NCc2ccccc2-c2ccc(C(F)(F)F)cc2)nc(N2CCNCC2)n1 [TCMDC-134126] | 66.94 |
| S=C(NCCCCCN1CCC(c2c[nH]c3ccccc23)CC1)Nc1cc(Cl)cc(Cl)c1 [TCMDC-139171] | -46.2 |
| Cn1nc(-c2ccc(NC(=O)Nc3ccc4ccccc4c3)c(F)c2)c2cnc(NCCN3CCOCC3)nc21 [TCMDC-141561] | 17 |
| O=C(O[C@@H]1CN[C@H](C#Cc2cc3ncnc(Nc4ccc5c(cnn5Cc5cccc(F)c5)c4)c3s2)C1)N1CCCC1 [TCMDC-135355] | -4.612 |
| COc1cc(Nc2nccc(N3CCC(NS(=O)(=O)c4ccc(NC(C)=O)cc4)CC3)n2)cc(OC)c1OC [TCMDC-133634] | -31.03 |
| Cc1cc(NC(=O)N=C(N)N)ccc1Cl [TCMDC-137470] | 23.53 |
| COc1cc2nc(NCCc3ccccc3)nc(NCc3ccc(C#N)cc3)c2cc1OC [TCMDC-135300] | 97.53 |
| COc1ccc2nccc(N(C)CC3(O)CCC(NCc4cc5c(cn4)OCCO5)CC3)c2n1 (stereo not drawn) [TCMDC-134497] | 30.63 |
| COc1nc(-n2ccc(=N)cc2)nc2ccccc12 [TCMDC-131303] | 8.489 |
| Cc1ccc2[nH]ncc2c1N(CC1CCCCC1)c1ccnc(Nc2ccc(OCC(O)CN3CC=CCC3)cc2)n1 (stereo not drawn) [TCMDC-138794] | 108.6 |
| CN(C)CCN(C)Cc1ccc(-c2cccc(NC(=O)c3ccc(Cl)cc3)c2)cc1 [TCMDC-132631] | 0.8563 |
| CC1CCN(C(=O)CSc2nc(-c3ccc(C(C)C)cc3)no2)CC1 [TCMDC-124746] | 17.92 |
| CCCc1c(C(=O)NC2CCC(CN3CCC(c4c[nH]c5ccccc45)CC3)CC2)cnn1-c1ccc(Cl)cc1 (stereo not drawn) [TCMDC-140261] | 29.96 |
| N#Cc1ccnc(-c2ccc(CNC3CCN(CC4Cn5c(=O)ccc6ccc(F)c4c65)CC3)cc2)c1 (stereo not drawn) [TCMDC-134408] | -28.26 |
| Cc1cc(Nc2ccc(C)c(Cl)c2)n2nc(C(F)(F)F)nc2n1 [TCMDC-124919] | -6.645 |

Source: PMC4552634, “A New Set of Chemical Starting Points with Plasmodium falciparum Transmission-Blocking Potential for Antimalarial Drug Discovery” (PLoS ONE, 2015)
